PrP UTR inh = suppresses PrP 5' UTR mRNA reporter expression; cell-based PrP 5' UTR mRNA reporter, plate reader; inhibition, % (test concentration not listed); 340,000 tested, 0.35% active; AID 488862; in the data active = inhibition above about 52%
Mtb BioA inh = inhibitors of Mycobacterium tuberculosis BioA enzyme | purified M. tuberculosis BioA enzyme, plate reader | inhibition, % at 9.99 µM | AID 602481 | 360,000 tested, 0.096% active; in the data active = inhibition above about 40%
FadD28 FP inh = M. tuberculosis FadD28 bisubstrate binding inhibition. FadD28 bisubstrate probe binding, fluorescence polarization. inhibition, % at 12.5 µM. 360,000 tested, 0.22% active; in the data active = inhibition above about 8.5%, passing the limit was not always enough
TcdB GH inh = inhibitors of Clostridioides difficile toxin B glycohydrolase; AID 652162; P18177; inhibition, % at 9.99 µM; 350,000 tested, 0.24% active; TcdB glycohydrolase enzymatic assay, plate reader; in the data active = inhibition above about 10%
Y pestis TopoI = blocks Yersinia pestis topoisomerase I activity. activity, % at 10 µM. 360,000 tested, 0.064% active. AID 504884. Y. pestis Topo-I cleavage product accumulation, plate reader; in the data active = activity above about 50%, passing the limit was not always enough
PfHsp40 rescue = compounds rescuing yeast from Plasmodium falciparum HSP40 toxicity; S. cerevisiae expressing PfHsp40, growth rescue, ATP luminescence; growth rescue, % at 12.5 µM; 340,000 tested, 0.68% active; AID 504582; in the data active = growth rescue above about 28%, passing the limit was not always enough;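 note: yeast W303a lacking pdr1 and pdr3 grown in galactose medium; growth measured after three days at 30 °C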
Hits are given with their value; i = inactive; ? = inconclusive; nt = not tested or not shown. Compounds with a hit are over-represented: about 1.2% of the library has one in this group of screens.

SMILES	PrP UTR inh	Mtb BioA inh	FadD28 FP inh	TcdB GH inh	Y pestis TopoI	PfHsp40 rescue
C[C@@H]1CN([C@@H](C)CO)C(=O)c2cc(C#CC3CCCC3)cnc2O[C@@H]1CN(C)C(=O)Cc1ccccn1	nt	i	nt	i	nt	nt
Cc1nc(CNS(=O)(=O)c2cccc(F)c2)cs1	i	i	i	nt	i	i
Cc1ccc(-n2c(=S)sc3c(=O)n(-c4ccc(F)cc4)c(SCC(=O)O)nc32)cc1C	i	i	nt	i	i	i
O=C(CN1CCN(c2ccc(O)cc2)CC1)Nc1cc(S(=O)(=O)N2CCCCC2)ccc1Cl	i	nt	i	i	i	i
COc1ccc(C=NNC(=O)c2ccccc2NS(=O)(=O)c2cccs2)cc1O	i	i	i	i	i	i
COC(=O)c1sc(NC(=S)NNC(=O)c2c(Br)c(C)nn2C)c(C(=O)OC)c1C	i	i	20	i	i	i
O=S(=O)(Nc1nc(-c2sccc2Cl)cs1)c1cc(Cl)ccc1Cl	i	i	24	nt	i	?
Nc1n[nH]c(N)c1N=Nc1ccccc1F	i	i	i	i	i	i
CO[C@H]1CN(C)C(=O)c2cc(NS(C)(=O)=O)ccc2OC[C@H](C)N(C(=O)CN(C)C)C[C@@H]1C	nt	i	nt	i	nt	nt
Cc1ccc2c(c1)NC(=O)[C@@]1(C)[C@@H](c3ccccc3)[C@H]3COc4ccccc4[C@@H]3N1C2=O	i	i	i	i	i	i
O=C1c2cc(O)cc(O)c2C(=O)c2c1cc(O)c([C@@H](CO)CCO)c2O	i	i	19.8	i	i	i
C[C@H]1CN([C@@H](C)CO)C(=O)c2cc(NC(=O)Nc3ccc(C(F)(F)F)cc3)ccc2O[C@H]1CN(C)S(=O)(=O)c1ccc(F)cc1	nt	nt	nt	i	nt	nt
CNC(=O)C[C@H]1CC[C@@H]2[C@@H](COc3ccc(NC(=O)c4ccc(F)cc4)cc3C(=O)N2C)O1	nt	i	nt	nt	nt	nt
CN=c1scc(-c2ccc(F)cc2)n1/N=C/c1ccc(O)c(O)c1	i	nt	37	i	i	i
COc1cccc(CC(=O)OC(C)C(=O)Nc2ccc(N3CCOCC3)cc2)c1 (stereo not given)	i	i	i	i	i	i
CCC(Oc1ccccc1)C(=O)Nc1ncc([N+](=O)[O-])s1 (stereo not given)	i	nt	i	i	i	166.2
Cc1ccc(NC(=O)OC(C)N2CCCCC2)cc1NC(=O)OC(C)N1CCCCC1 (stereo not given)	i	i	i	11	i	i
Cc1cc(NS(=O)(=O)c2ccc(C3CCCCC3)cc2)no1	i	i	i	i	i	509.5
C=CCC[C@H](Cc1ccc(F)cc1)C(=O)OC[C@H](Cc1c[nH]c2ccccc12)NC(=O)[C@H](CC=C)CC(=O)NCCO	i	i	i	i	i	32
O=C(NN=Cc1ccc(O)cc1O)c1ccccc1NS(=O)(=O)c1cccs1	i	i	i	i	i	70
CC1CCCCC1Nc1nc2ccc(Cl)cc2n2cnnc12 (stereo not given)	i	i	i	i	i	27
FC(F)(F)c1ccc(CN2CCN(Cc3ccco3)CC2)cc1	i	i	i	i	i	50
CCC(=O)N1C[C@@H](C)[C@H](OC)CN(C)C(=O)c2cc(NC(=O)C3CCOCC3)ccc2OC[C@@H]1C	nt	i	nt	i	nt	nt
COc1ccc(NC(=O)N(C)C[C@H]2Oc3c(NC(=O)c4cnccn4)cccc3C(=O)N([C@@H](C)CO)C[C@H]2C)cc1	nt	i	nt	i	nt	nt
COCC#Cc1ccc2c(c1)O[C@@H](CN(C)C(=O)Nc1ccc(OC)cc1)[C@@H](C)CN([C@@H](C)CO)S2(=O)=O	nt	i	nt	i	nt	nt
SMILES	PrP UTR inh	Mtb BioA inh	FadD28 FP inh	TcdB GH inh	Y pestis TopoI	PfHsp40 rescue
C[n+]1c(-c2ccccc2)cc2c(=Cc3ccc([N+](=O)[O-])cc3)c3ccccc3n21	i	nt	i	i	i	i
O=[N+]([O-])c1ccc(N=NN(CCO)CCO)cc1	i	nt	i	i	i	i
Cc1nc(-c2ccccn2)nc(N(C)c2ccccc2)c1Cl	i	i	i	i	i	180
O=C(CSc1cccc2cccnc12)N/N=C/c1cccc(O)c1	i	nt	i	i	i	i
NNC(=O)CNC(=O)Nc1n[nH]c(=S)s1	nt	nt	i	10	nt	nt
COCC(=O)Nc1ccc2c(c1)C(=O)N(C)[C@H]1CC[C@H](CC(=O)NCCc3ccccc3)O[C@@H]1CO2	nt	i	nt	i	nt	nt
CCCCN1C=C(C(=O)c2ccccc2)C(=O)CC1	i	i	i	i	i	i
O=C(c1ccncc1)N1CC[C@@H]2[C@@H](CO)Nc3ccc(-c4ccccc4)cc3[C@@H]21	nt	i	nt	i	nt	nt
COc1ccc(-c2ccc3c(c2)[C@H]2[C@H](CCN2C(=O)CN2CCOCC2)[C@H](CO)N3)cc1	nt	i	nt	i	nt	nt
COc1cc2c(cc1N)-c1ccc(N)cc1C2=O	nt	i	i	20.2	i	nt
O=S(=O)(N1CCCCC1)n1nnc2ccccc21	i	i	i	nt	i	39
CCc1nc2ccc(C(=O)NCCCn3ccnc3)cn2c1N(C)Cc1ccc(OC)cc1	nt	i	i	i	i	nt
CCn1c(SCC(=O)OC)nnc1-c1ccccc1	i	i	i	19.7	i	i
COc1ccc(-n2c(-c3ccccc3)cc3c2CCCC3=O)cc1	i	i	i	i	i	134
Cc1ccc(S(=O)(=O)Nc2cccc3c2O[C@@H](CN(C)Cc2ccccc2)[C@H](C)CN([C@H](C)CO)C3=O)cc1	nt	i	nt	i	nt	nt
C[C@@H]1CN([C@@H](C)CO)C(=O)c2cccc(N(C)C)c2O[C@H]1CN(C)C(=O)Nc1ccc(C(F)(F)F)cc1	nt	i	nt	i	nt	nt
CC(=O)c1ccc(NC(=O)Cc2ccsc2)cc1	i	i	i	i	i	i
COc1cccc(-c2ccc3n(c2=O)C[C@H]2[C@H](CO)[C@@H](C(=O)NCC4CC4)N(C(C)=O)[C@@H]32)c1	nt	i	nt	i	nt	nt
COC(=O)Cc1ccc(NC(=S)NCc2ccc(OC)cc2)cc1	i	i	i	23	i	i
O=c1[nH]c(=O)n([C@H]2C[C@H](O)[C@@H](CO)O2)cc1I	i	i	i	i	i	75.9
Cc1cccc(NC(=O)CN2C(=O)S/C(=C\c3cc(C)n(C)c3C)C2=O)c1	i	i	34	i	i	i
COc1ccc(S(=O)(=O)Nc2ccc3c(c2)C(=O)N([C@H](C)CO)C[C@H](C)[C@H](CN(C)C(=O)NC(C)C)O3)cc1	nt	i	nt	nt	nt	nt
COC(=O)C1=C(C)OC(N)=C(C#N)C1c1c(C)nn(C)c1C (stereo not given)	i	i	i	i	i	68
C[C@@H]1COC(=O)[C@@H](Cc2ccc(F)cc2)C/C=C\C[C@@H](CC(=O)N(CCO)Cc2ccccc2)C(=O)N1	i	i	i	i	i	i
OCC1CCCN(C(=S)Nc2ccc(OC(F)F)cc2)C1 (stereo not given)	i	i	i	i	i	i
